# According to the supplement of paper PMC6555819:
# What was measured:
# Experiment in all cases: PBM binding z-score (relative to random genomic background probes); higher = stronger binding; sequences stand for … in GC…GCGATTGACAGCGTAGAATGAAGG
# [1] = tested on: PPARg:RXRa DBDmut IVT, anti-RXR (DBD mutation: RXRa K156A/R161A, NR concentration 270 nM, RXRa partner concentration 90 nM)
# Outline: (§1)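 Each nuclear receptor dimer, without ligand, was incubated for 1 h on custom Agilent 4×180K protein-binding microarrays. Binding was detected with antibodies against each partner (one per run), and scanned fluorescence was regression-normalized. The binding z-scores are referenced to random human genomic background probes.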
# [2] = tested on: PPARg:RXRa IVT, anti-PPARg (NR concentration 270 nM, RXRa partner concentration 90 nM)
# Outline: as §1
# [3] = tested on: PPARg DBDmut:RXRa IVT, anti-PPARg (DBD mutation: PPARg1 K132A/R137A, NR concentration 270 nM, RXRa partner concentration 90 nM)
# Outline: as §1
# [4] = tested on: PPARg DBDmut IVT, anti-PPARg (DBD mutation: PPARg1 K132A/R137A, NR concentration 270 nM)
# Outline: as §1
# [5] = tested on: PPARg homodimer (NR concentration 180 nM)
# Outline: as §1
# [6] = tested on: PXR:RXRa (NR concentration 270 nM, RXRa partner concentration 90 nM)
# Outline: as §1
# [7] = tested on: PXR homodimer (NR concentration 270 nM)
# Outline: as §1
# [8] = tested on: RARa:RXR (NR concentration 270 nM, RXRa partner concentration 90 nM)
# Outline: as §1
# [9] = tested on: RARa homodimer (NR concentration 270 nM)
# Outline: as §1
# [10] = tested on: RARb:RXRa (NR concentration 270 nM, RXRa partner concentration 90 nM)
# Outline: as §1
# [11] = tested on: RARb homodimer (NR concentration 270 nM)
# Outline: as §1
# [12] = tested on: RARg:RXRa (NR concentration 270 nM, RXRa partner concentration 90 nM)
# Outline: as §1
# [13] = tested on: RARg homodimer (NR concentration 270 nM)
# Outline: as §1
# [14] = tested on: RXRa DBDmut IVT, anti-RXR (DBD mutation: RXRa K156A/R161A, NR concentration 90 nM)
# Outline: as §1
# [15] = tested on: RXRa homodimer (NR concentration 180 nM)
# Outline: as §1
# [16] = tested on: THRa:RXRa (NR concentration 90 nM, RXRa partner concentration 90 nM)
# Outline: as §1
# [17] = tested on: THRa homodimer (NR concentration 90 nM)
# Outline: as §1
# [18] = tested on: VDR homodimer (NR concentration 270 nM)
# Outline: as §1
Sequence,PBM binding z-score [1],PBM binding z-score [2],PBM binding z-score [3],PBM binding z-score [4],PBM binding z-score [5],PBM binding z-score [6],PBM binding z-score [7],PBM binding z-score [8],PBM binding z-score [9],PBM binding z-score [10],PBM binding z-score [11],PBM binding z-score [12],PBM binding z-score [13],PBM binding z-score [14],PBM binding z-score [15],PBM binding z-score [16],PBM binding z-score [17],PBM binding z-score [18]
CCTATTAGTTGACCATAAGGGCAACCCAAGCTCG,0.483,0.597,0.502,0.375,1.63,1.12,1.26,1.22,1.66,1.53,2.32,1.44,1.19,0.764,0.835,2.07,1.53,1.28
GATACAGGGTCAGGGCCAGAGTACGCGTATTGAT,1.35,2.69,-0.0398,-0.619,1.64,2.28,0.125,3.24,0.471,3.82,3.15,4.29,4.19,0.901,4.15,2.89,0.838,1.2
ATCTCTAGCTAAGACTCAGTTCAGTGAAGAACGC,-0.0797,0.0403,0.405,0.581,0.595,0.728,1.14,0.508,0.699,0.0718,0.502,0.00118,-0.132,0.313,0.0167,0.338,0.471,1.11
AGAACGCGGGCACGCTGAGTTGATAGCAGAGTAG,0.0817,-0.217,-0.65,-1.15,-0.455,-0.502,-0.289,-0.215,-0.302,0.31,-0.459,0.0245,0.351,-0.368,0.141,-0.476,-1.01,0.0842
CAAACTCGGTCAAGAGGTCAAAGTCCGCTTCCCG,4.29,5.27,1.06,1.86,4.18,5.89,2.01,6.63,1.95,5.01,5.17,7.26,6.13,2.01,6.42,3.9,1.61,3.72
TCATATAGGTAAAACAGGTGAAAGTCGGCATCTA,3.88,2.77,0.289,1.07,1.06,0.972,0.0725,1.62,1.05,0.579,0.437,0.572,0.226,1.71,1.1,0.827,0.0853,-0.37
CCTAGTTGGTCAAGATCACACACGCTATAGGTAC,1.36,1.04,0.47,1.08,1.14,0.0789,0.685,-0.0472,1.56,1.03,0.785,0.893,1.22,0.493,0.581,0.0913,0.528,0.699
